# Screen size: about 69,000 compounds; about 8,600 (12%) showed an effect of 50% or more. The sample as a whole holds a higher share of strong results than the screen did.
# System: Plasmodium berghei
# Assay: Screen against P. berghei liver stage (PbLuc), transformed with Luciferase, at 10uM
# Type: functional, HepG2
# Details: tested at 10 uM
row,SMILES,INHIBITION [%]
1,CN(C)c1ccc(C(=O)N2CCN(CC(C)(C)O)CC2)nn1,21.6
2,O=C(CCn1cccn1)N1CCC(c2nnc(-c3ccccn3)o2)CC1,44.9
3,c1cc(CN2CCC[C@@H](Cn3nnc(-c4cnccn4)n3)C2)ccn1,18.285
4,COc1cccc(CN2CC3(CCNCC3)CCC2=O)c1OC,24.2
5,O=c1[nH]c2nc(N3CCOCC3)ncc2c(=O)n1-c1cccc(F)c1,31.7
6,Cc1ccc(N2CC[C@@H]3CN(Cc4cccc(C)n4)C[C@@H]3C2)nn1,-2.41
7,COc1ncc(NCc2ccc(Cl)c(Cl)c2)cc1C(N)=O,71.8
8,CN(C)CCCC(=O)NC1CC(C)(C)Cc2nc(C(C)(C)C)ncc21 (configuration not stated),22
9,Cc1c[nH]nc1C1CCCN(c2cnccn2)C1 (configuration not stated),4.73
10,Cc1cc(C)c(CNC(=O)N(C)Cc2ccoc2)c(=O)[nH]1,26.5
11,Cc1ccc2c(c1)SCC(=O)N2CC(=O)N1CCCC1c1cc(C)no1 (configuration not stated),-40.6
12,COc1ccccc1CN1CC[C@H]2[C@@H](C1)[C@H](c1ccsc1)CN2C(C)=O,24.8
13,CN(Cc1ccc(Cl)s1)C(=O)CN(C)C1CCc2ccccc21 (configuration not stated),82.5
14,COc1ccc(F)cc1NC(=O)NCC1(C)COC1,25.25
15,CS(=O)(=O)NCCCNC(=O)NCc1ccccc1,-40.2
16,CC1CCN(CCCNS(=O)(=O)Cc2ccccc2F)CC1,26.9
17,Cn1c(=O)[nH]c(=O)n2c(CC(=O)Nc3c(Cl)cccc3Cl)cnc12,9.32
18,C[C@@H]1C[C@@H]2CCN(Cc3ccncc3)C[C@H]2O1,15.9
19,Cn1ccnc1CN1CCc2c(COCC3CC3)nn(C)c2C1,38.5
20,CC(=O)Nc1nc(C(=O)NCc2ccc(N3CCCC3)nc2)cs1,13.3
21,Cn1nc(-c2ccccc2)c(Cl)c1C(=O)O,46.1
22,O=C(Cn1ccc2ccccc21)Nc1cc(N2CCCC2)ncn1,27.5

row,SMILES,INHIBITION [%]
1,CCOC1CCN(C(=O)NCc2ccc(CN3CCOCC3)cc2)CC1,61.8
2,CCN(CC1CCOC1)C(=O)c1cc(F)ccc1N1CCN(C)CC1 (configuration not stated),7.27
3,O=C(CCN1C(=O)CCC1=O)Nc1cnn(-c2ccccc2Cl)c1,28.5
4,CC(C)NC(=O)C1CCN(c2snc3ccccc23)CC1,-15.5
5,CN(C)C(=O)N1CC2(CCN(S(C)(=O)=O)CC2)c2ccccc21,-43.1
6,CC(C)c1noc(OCc2cccc(S(=O)(=O)N(C)C)c2)n1,37.8
7,c1cnc(N2CCOCC3(CN(Cc4nccs4)CCO3)C2)nc1 (configuration not stated),-34.7
8,Cc1cc(CNC(=O)NCc2ccccc2N2CCOCC2)no1,52.4
9,COC(=O)N1CCCCC1C(=O)N1CCN(c2cccnc2)CC1 (configuration not stated),82.2
10,Cc1nnc([C@H]2C[C@H]3OCC[C@H]3N(S(=O)(=O)C3CC3)C2)o1,26
11,CCOC(=O)CC1CCCCN1C(=O)c1cccc2ccnn12 (configuration not stated),-22.1
12,Cc1nc(CN2CCN(Cc3nccn3C)CC2)no1,33.7
13,CCN1CCN(C(=O)COCc2cccc(OC)c2)CC1,-28.675
14,Cc1ccc(N2CCCC(NCc3nnc4n3CCCC4)C2=O)cc1 (configuration not stated),-76.95
15,Cc1cc(C(=O)N2CCCC2c2nc(C)cc(O)n2)on1 (configuration not stated),44.8
16,N#CCSCCCN1CCCC(C(=O)N2CCCCCC2)C1 (configuration not stated),35.5
17,CS(=O)(=O)N1CCN(C(=O)c2cc(-c3cccs3)cs2)CC1,33.3
18,COCc1noc(C2(c3ccc(F)cc3)CCC2)n1,77.2
19,CS(=O)(=O)N1C[C@H]2CC[C@@H](C1)N(C/C=C/c1ccc(F)cc1)C2,31.7
20,Cc1nn(C)c(N(C)C)c1CNCc1ccnc(N2CCCCC2)c1,-56.7
21,Cc1ccc(-c2nc(C(=O)NCC3CCOC3)cs2)cc1 (configuration not stated),41.5
22,Cc1ccc(Cl)c(CN2CCN(C)C(C(=O)O)C2)c1F (configuration not stated),-4.52

row,SMILES,INHIBITION [%]
1,CC(C)NC(=O)[C@@H]1CC[C@@H]2[C@@H](CCN2Cc2ccc3ccccc3n2)O1,31.9
2,CCn1cc(-n2cc3nc(N(C)C)[nH]cc-3c2=O)cn1,-13
3,Cc1oncc1C(=O)N1CCC2(CC1)CN(S(C)(=O)=O)c1ccccc12,-13.4
4,Cc1nc(C)n(CC2CCCCN2CCOc2cccc(C#N)c2)n1 (configuration not stated),21.5
5,CN(C)CCn1ccnc1C1CCCN(c2cc(N)ncn2)C1 (configuration not stated),28
6,CNS(=O)(=O)c1cccc(C(C)NCc2ccc(F)c(F)c2)c1 (configuration not stated),59.4
7,O=C(O)CCc1cccc(C2CCCN2Cc2ccc(F)c(F)c2)n1 (configuration not stated),58
8,CC1(C)CN(C(=O)c2cc(F)cc3[nH]cnc23)CCS1,10.2
9,Cc1cnn(C2CCCN(C(=O)Cc3n[nH]c4ccccc34)C2)c1 (configuration not stated),33.7
10,Cc1noc(C)c1-c1cc(C2CCNCC2)ccn1,20.8
11,CNC(=O)[C@H]1C[C@H]2OCC[C@H]2N(CC2CC2)C1,10.5
12,Cc1nc(N2CCC3(CCCN(CC4CC4)C3=O)C2)c2sccc2n1 (configuration not stated),82.9
13,CN(C)CC(=O)N1C[C@H]2CCC[C@@]2(COc2ccccn2)C1,52.9
14,O=C1CN(c2ccc(CNc3cncc(-n4cccn4)n3)cc2)CCN1,40.5
15,COCC(=O)N1CC[C@@H]2O[C@@H](COCc3csc(C)n3)CC[C@@H]21,27.3
16,Cc1noc([C@H]2C[C@@H]3CCN(C(=O)C4CCOCC4)C[C@H]3O2)n1,41.5
17,OCc1cn([C@@H]2c3ccccc3C3(CCNCC3)[C@H]2O)nn1,-76.9
18,CCc1nnc2n1CCN(C(=O)c1ccc3[nH]nnc3c1)C2,-1.85
19,O=C(c1sccc1C1CC1)N1CCCN(c2cccnn2)CC1,15.7
20,CCc1ncc2c(n1)CN(Cc1cccc(OCC(N)=O)c1)CC2,0.914
21,CN1CCCN(C(=O)c2csc(-c3ccc(C(F)(F)F)cc3)n2)CC1,42.3
22,CCOCCn1nc(C)cc1C(=O)N1CCC2(CC1)[C@H](O)C[C@@H]2OCC,9.63

row,SMILES,INHIBITION [%]
1,Cc1cc(NCc2cccc(C#N)c2)ccc1Br,44.3
2,CN(Cc1ccno1)C(=O)c1cccc(CC2CCNCC2)c1,70.4
3,Cn1cc(-c2ncc(C(=O)NCCCn3ccccc3=O)s2)cn1,44.9
4,CCC(CC)N1CCC(c2[nH]ncc2S(C)(=O)=O)C1 (configuration not stated),-3.94
5,Cc1noc(C)c1CN1CCO[C@H]2CN(Cc3cncn3C)C[C@H]21,18.5
6,O=C(NCc1nnc2n1CCC2)N1CCc2sccc2C1,-8.11
7,c1cc(CN2CCN3C[C@H](Oc4cncnc4)C[C@H]3C2)ccn1,-11.3
8,NC(=O)C1CCN(C(=O)c2cccc(OCc3cscn3)c2)CC1,17.8
9,Cc1cnc(N2CC[C@@H](N3CCOCC3)[C@@H]2Cc2ccncc2)nc1,33.4
10,Cn1cc(CN2CCCC(CCCc3ccccn3)(C(N)=O)C2)cn1 (configuration not stated),20.8
11,CC(C)Oc1ncccc1CNC(=O)N1CCC(n2cccc2)CC1,-69
12,CCN(CCn1cccn1)C(=O)CN1C(=O)OC[C@@H]1C(C)C,64.5
13,CN[C@@H](C)C(=O)N(Cc1cccc(C)c1)Cc1ccccc1OC,34.1
14,O=C(O)c1ccc2c(CN3CCOCC3)c[nH]c2c1,56.5
15,CNC(=O)c1cc2c(nc1N(C)C)CCN(S(=O)(=O)C1CC1)CC2,9.3
16,COc1ccc(C2CCCN2C(=O)NCCCn2ccnc2)cc1 (configuration not stated),54.45
17,CC1CN(C)CCN1C(=O)c1cccn1Cc1ccncc1 (configuration not stated),8.08
18,OCCOc1ccc(NCc2cccnc2)cn1,59.5
19,Cc1cccc(CN2C[C@@H]3[C@@H](C(=O)NCC(C)C)CCS(=O)(=O)[C@@H]3C2)c1,-41.9
20,O=C(NCCc1ccccc1)N1C[C@@H]2C[C@H](C(=O)N3CCCC3)[C@H](C1)O2,57.1
21,CCn1nc(C)c2nnn(CC(=O)Nc3ccccc3F)c(=O)c21,40.8
22,Cc1n[nH]c(SCC(=O)NC(c2ccncc2)C(C)C)n1 (configuration not stated),50.1

row,SMILES,INHIBITION [%]
1,CC1c2ncc(Cn3cncn3)n2CCN1C1CCOCC1 (configuration not stated),2.01
2,Cc1cc(Br)cnc1N(C)CC1CCOC1 (configuration not stated),23.6
3,O=C(c1cccnc1N1CCOC(c2ccc(Cl)cc2)C1)N1CCCC1 (configuration not stated),45.1
4,Cc1cnc(N2C[C@@H]3CCN(CC(=O)N(C)C)C(=O)[C@H]3C2)nc1,-61.9
5,Cc1cn2c(n1)CCC(NC(=O)CCC1CC1)C2 (configuration not stated),26.9
6,COCCN1CCC1c1cc(NC2CCCC2)nc(C)n1 (configuration not stated),4.41
7,O=S(=O)(c1ccccc1F)N1CCC(Oc2cccnn2)CC1,43.3
8,CCOCc1cnc2n1CCN(C(=O)Cc1ccco1)C2C (configuration not stated),10.5
9,CN(CC(=O)NCC1CCCCC1)S(=O)(=O)c1cccnc1,-7.93
10,Clc1ccccc1Cn1cc(CNC2CCc3ncnn3C2)cn1 (configuration not stated),-12.1
11,CCN(CC)S(=O)(=O)N1C[C@H]2CC[C@@H](C1)N(Cc1cscn1)C2=O,51.1
12,O=C1NCC2(CCC(C(=O)N3CCCC(O)C3)CC2)Oc2ccccc21 (configuration not stated),8.72
13,Nc1cc2c(nn1)CCN(C(=O)CC1CCCC1)C2,2.26
14,Cc1cnn(CC2CN(Cc3csc(C(C)C)n3)CCO2)c1 (configuration not stated),9.64
15,c1cc(-c2ccc3c(c2)CCC32CCNCC2)ccn1,57.1
16,CN(CCc1ccccc1)Cc1c(C2CCOCC2)[nH]c2ncccc12,17.125
17,CN(Cc1nnc(C2CC2)o1)Cc1ccccc1N1CCOCC1,20.19
18,CCn1nc2c(cc1=O)CN(Cc1nc3ccccc3o1)CC2,8.24
19,CC(C)c1nnsc1CNC(=O)C1CCN(C(=O)C2CCC2)CC1,44.6
